Measurements: PubChem BioAssay (EPA / NIEHS)
The source holds several records for some structures; these can differ, active in one and inactive in another. Active and inactive are the calls of the source. The calls were made as follows: active = hit-call score of the fitted dose curve at least 0.9, where 1 is the maximum; inactive = score below 0.9.

Experiments:
[1] = read-out: Vascular endothelial growth factor receptor 2 (Homo sapiens) (UniProt P35968); assay: BSK_4H_VEGFRII: BioMAP Diversity Plus: 4H Assay for Vascular endothelial growth factor receptor 2 (VEGFR2) Biomarker Activity (AID 2283031); conditions: primary human endothelial cells (HUVEC); actives raise or lower the signal;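 as to AC50: cell-surface VEGFR2 protein level quantified by ELISA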
Summary of the method: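 ELISA read-out of VEGFRII in primary human umbilical vein endothelium, taken 24 h after chemical treatment. Responses are expressed relative to DMSO, with bidirectional fitting.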

[2] = read-out: Human Leukocyte Antigen - DR isotype (HLADR), HLA-DRA (gene 3122); assay: BSK_BE3C_HLADR: BioMAP Diversity Plus: BE3C Assay for Human Leukocyte Antigen - DR isotype (HLADR) Biomarker Activity (AID 2283032); conditions: primary human bronchial epithelial cells; actives raise or lower the signal
Summary of the method: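 Chemicals are dosed onto BE3C bronchial epithelial cultures of human origin and left 24 h. HLA-DR is then measured by ELISA, and the endpoint is fitted in both directions using DMSO as the activity baseline.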

[3] = read-out: Vascular cell adhesion molecule 1 (VCAM1), VCAM1 (gene 7412); assay: BSK_4H_VCAM1: BioMAP Diversity Plus: 4H Assay for Vascular cell adhesion molecule 1 (VCAM1) Biomarker Activity (AID 2283033); conditions: primary human endothelial cells (HUVEC); actives raise or lower the signal
Summary of the method: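 Chemicals are added to primary human umbilical vein endothelial cells. After 24 h, VCAM-1 levels are measured by ELISA. Values come from bidirectional fitting referenced to DMSO.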

[4] = read-out: Interferon-gamma inducible Protein 10 (IP10), CXCL10 (gene 3627); assay: BSK_BE3C_IP10: BioMAP Diversity Plus: BE3C Assay for Interferon-gamma inducible Protein 10 (IP10) Biomarker Activity (AID 2283034); conditions: primary human bronchial epithelial cells; actives raise or lower the signal
Summary of the method: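 IP-10 quantified by ELISA serves as the endpoint. Cells: primary human bronchial epithelium, read 24 h after compound addition. Activity is derived by bidirectional fitting with DMSO as negative control.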

[5] = read-out: Monokine induced gamma interferon (MIG), CXCL9 (gene 4283); assay: BSK_BE3C_MIG: BioMAP Diversity Plus: BE3C Assay for Monokine induced gamma interferon (MIG) Biomarker Activity (AID 2283035); conditions: primary human bronchial epithelial cells; actives raise or lower the signal
Summary of the method: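 ELISA quantified MIG after 24 h exposure of primary bronchial epithelial cultures, analysed in both directions relative to DMSO. Cytotoxicity tracked in parallel cultures by sulforhodamine B staining.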

[6] = read-out: Plasminogen activator inhibitor-1 (PAI1), SERPINE1 (gene 5054); assay: BSK_BE3C_PAI1: BioMAP Diversity Plus: BE3C Assay for Plasminogen activator inhibitor-1 (PAI1) Biomarker Activity (AID 2283037); conditions: primary human bronchial epithelial cells; actives raise or lower the signal
Summary of the method: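 Values derive from bidirectional fitting against DMSO baseline of PAI-1 levels, measured by ELISA in human bronchial epithelial cells 24 h after compound addition.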

[7] = read-out: urokinase plasminogen activator (uPA), PLAU (gene 5328); assay: BSK_BE3C_uPA: BioMAP Diversity Plus: BE3C Assay for urokinase plasminogen activator (uPA) Biomarker Activity (AID 2283038); conditions: primary human bronchial epithelial cells; actives raise or lower the signal
Summary of the method: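 Bronchial epithelial cells (human, primary); chemical 24 h; uPA by ELISA; bidirectional fit vs DMSO. SRB (0.1%, after 10% TCA fixation, 560 nm) in parallel cultures for cytotoxicity.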

[8] = read-out: Urokinase-type plasminogen activator receptor (uPAR), PLAUR (gene 5329); assay: BSK_BE3C_uPAR: BioMAP Diversity Plus: BE3C Assay for Urokinase-type plasminogen activator receptor (uPAR) Biomarker Activity (AID 2283039); conditions: primary human bronchial epithelial cells; actives raise or lower the signal
Summary of the method: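 Steps: dose human primary bronchial epithelial cells, incubate 24 h, measure uPAR by ELISA, then fit gain- or loss-of-signal response bidirectionally relative to DMSO.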

[9] = read-out: Interleukin-6 (IL6), IL6 (gene 3569); assay: BSK_CASM3C_IL6: BioMAP Diversity Plus: CASM3C Assay for Interleukin-6 (IL6) Biomarker Activity for (AID 2283040); conditions: primary human coronary artery smooth muscle cells; actives raise or lower the signal
[10] = read-out: Tissue plasminogen activator (tPA), PLAT (gene 5327); assay: BSK_BE3C_tPA: BioMAP Diversity Plus: BE3C Assay for Tissue plasminogen activator (tPA) Biomarker Activity (AID 2283041); conditions: primary human bronchial epithelial cells; actives raise or lower the signal
Summary of the method: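 Gain- or loss-of-signal in tPA, measured by ELISA, derived by bidirectional fitting against DMSO. Cells: human primary bronchial epithelial; read at 24 h after chemical dosing.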

[11] = read-out: Interleukin-8 (IL8), CXCL8 (gene 3576); assay: BSK_CASM3C_IL8: BioMAP Diversity Plus: CASM3C Assay for Interleukin-8 (IL8) Biomarker Activity (AID 2283042); conditions: primary human coronary artery smooth muscle cells; actives raise or lower the signal;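 also: IL-8 protein level quantified by ELISA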
[12] = read-out: Human Leukocyte Antigen - DR isotype (HLADR), HLA-DRA (gene 3122); assay: BSK_CASM3C_HLADR: BioMAP Diversity Plus: CASM3C Assay for Human Leukocyte Antigen - DR isotype (HLADR) Biomarker Activity (AID 2283043); conditions: primary human coronary artery smooth muscle cells; actives raise or lower the signal;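 also: cell-surface HLA-DR protein level quantified by ELISA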
[13] = read-out: Macrophage colony-stimulating factor (MCSF), CSF1 (gene 1435); assay: BSK_CASM3C_MCSF: BioMAP Diversity Plus: CASM3C Assay for Macrophage colony-stimulating factor (MCSF) Biomarker Activity (AID 2283044); conditions: primary human coronary artery smooth muscle cells; actives raise or lower the signal;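 also: M-CSF protein amount quantified by ELISA after 24 h exposure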
[14] = read-out: Low-density lipoprotein receptor (LDLR), LDLR (gene 3949); assay: BSK_CASM3C_LDLR: BioMAP Diversity Plus: CASM3C Assay for Low-density lipoprotein receptor (LDLR) Biomarker Activity (AID 2283045); conditions: primary human coronary artery smooth muscle cells; actives raise or lower the signal;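 also: LDLR protein level on the cell surface quantified by ELISA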
[15] = read-out: Monocyte Chemoattractant Protein-1 (MCP1), CCL2 (gene 6347); assay: BSK_CASM3C_MCP1: BioMAP Diversity Plus: CASM3C Assay for Monocyte Chemoattractant Protein-1 (MCP1) Biomarker Activity (AID 2283046); conditions: primary human coronary artery smooth muscle cells; actives raise or lower the signal;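 also: MCP-1 level quantified by ELISA 24 h after dosing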
[16] = BSK_CASM3C_Proliferation: Cell Proliferation Assessment in the BioMAP Diversity Plus: CASM3C Assay (AID 2283047); conditions: primary human coronary artery smooth muscle cells;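 also: sulforhodamine B total protein stain as relative cell number at 560 nm; sub-confluent cells exposed 48 h before staining; fitted both ways against DMSO so gain or loss of cell number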
[17] = read-out: Monokine induced gamma interferon (MIG), CXCL9 (gene 4283); assay: BSK_CASM3C_MIG: BioMAP Diversity Plus: CASM3C Assay for Monokine induced gamma interferon (MIG) Biomarker Activity (AID 2283048); conditions: primary human coronary artery smooth muscle cells; actives raise or lower the signal;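 also: MIG protein level measured by ELISA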
[18] = read-out: serum amyloid A (SAA), SAA1 (gene 6288); assay: BSK_CASM3C_SAA: BioMAP Diversity Plus: CASM3C Assay for serum amyloid A (SAA) Biomarker Activity (AID 2283049); conditions: primary human coronary artery smooth muscle cells; actives raise or lower the signal;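 also: SAA protein level quantified by ELISA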
[19] = BSK_CASM3C_SRB: Viability Assessment in the BioMAP Diversity Plus: CASM3C Assay (AID 2283050); conditions: primary human coronary artery smooth muscle cells;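 also: total protein by SRB staining as cytotoxicity measure in parallel cultures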
[20] = read-out: Transforming growth factor beta 1 (TGFb1), TGFB1 (gene 7040); assay: BSK_BE3C_TGFb1: BioMAP Diversity Plus: BE3C Assay for Transforming growth factor beta 1 (TGFb1) Biomarker Activity (AID 2283036;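 also: TGF-b1 protein level measured by ELISA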); conditions: primary human bronchial epithelial cells; actives raise or lower the signal
Summary of the method: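 Bronchial epithelial primary cells are treated with test chemical, then TGF-b1 is quantified by ELISA after 24 hours. Values derive from bidirectional fitting against DMSO, with cytotoxicity checked by SRB staining in parallel cultures.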

Measured: AC50

O=C(O)CCC(F)(C(F)(F)F)C(F)(F)F
inactive: [1] | [2] | [3] | [4] | [5] | [6] | [7] | [8] | [9] | [10] | [11] | [12] | [13] | [14] | [15] | [16] | [17] | [18] | [19]
active: [13] 23.9 µM | [18] 17.9 µM

COc1cc(OC)nc(NC(=O)NS(=O)(=O)c2ncccc2C(=O)N(C)C)n1
inactive: [1] | [2] | [3] | [4] | [5] | [20] | [6] | [7] | [8] | [9] | [10] | [11] | [12] | [13] | [14] | [15] | [16] | [17] | [18] | [19]

CCOP(=S)(OCC)Oc1nc(Cl)c(Cl)cc1Cl
inactive: [1] | [2] | [4] | [5] | [20] | [6] | [7] | [8] | [9] | [10] | [11] | [12] | [13] | [14] | [15] | [16] | [17] | [18] | [19]
active: [3] 15.8 µM

CCNc1nc(NC(C)(C)C)nc(SC)n1
inactive: [2] | [3] | [4] | [5] | [20] | [6] | [7] | [8] | [9] | [10] | [11] | [12] | [13] | [14] | [15] | [16] | [17] | [18] | [19]

CC(C)(OO)c1ccccc1
inactive: [1] | [2] | [3] | [4] | [5] | [20] | [6] | [7] | [8] | [9] | [10] | [11] | [12] | [13] | [14] | [15] | [17] | [18] | [19]
active: [16] 22.5 µM

Oc1ccc(-c2ccccc2)cc1
inactive: [1] | [2] | [3] | [4] | [5] | [20] | [6] | [7] | [8] | [10] | [11] | [12] | [15] | [17] | [18]
active: [13] 32.5 µM | [14] 3.97 µM | [16] 6 µM | [19] 3.97 µM

CCN1CCC2(CC1)COc1cc3c(cc12)N(C(=O)c1ccc(-c2ccc(-c4nnc(C)o4)cc2C)cc1)CC3
inactive: [1] | [20]
active: [2] 10.5 µM | [3] 27.8 µM | [4] 14.4 µM | [5] 23.8 µM | [6] 12.5 µM | [7] 18.7 µM | [8] 18.7 µM | [9] 31.7 µM | [10] 18.7 µM | [11] 27.9 µM | [12] 15.3 µM | [13] 27.4 µM | [14] 34.2 µM | [15] 28.5 µM | [16] 18.7 µM | [17] 36 µM | [18] 32.5 µM | [19] 24.4 µM

OCc1ccco1
inactive: [1] | [2] | [3] | [4] | [5] | [20] | [6] | [7] | [8] | [9] | [10] | [11] | [12] | [13] | [14] | [15] | [16] | [17] | [18] | [19]

ClC(Cl)=C(Cl)C(Cl)=C(Cl)Cl
active: [1] 31.1 µM | [2] 26.9 µM | [3] 34.8 µM | [4] 31.5 µM | [6] 20 µM | [7] 20 µM | [9] 3.97 µM | [16] 1.52 µM
inactive: [5] | [20] | [8] | [10] | [11] | [12] | [13] | [14] | [15] | [17] | [18] | [19]

CC(C)(C)c1cc(O)ccc1O
inactive: [1] | [5] | [20] | [7] | [8] | [9] | [10] | [11] | [14] | [15] | [17] | [18] | [19]
active: [2] 18.3 µM | [3] 23.2 µM | [4] 26.9 µM | [6] 14 µM | [12] 20 µM | [13] 20 µM | [16] 29.6 µM

Cc1ccccc1N
inactive: [1] | [2] | [3] | [4] | [5] | [20] | [6] | [8] | [9] | [10] | [11] | [12] | [13] | [14] | [15] | [16] | [17] | [18] | [19]

CCC(=O)C(CC(C)N(C)C)(c1ccccc1)c1ccccc1 (stereo not drawn)
inactive: [1] | [2] | [3] | [4] | [5] | [20] | [6] | [7] | [8] | [9] | [10] | [11] | [12] | [13] | [14] | [15] | [16] | [17] | [18] | [19]

BrCCBr
active: [16] 0.197 µM
inactive: [1] | [2] | [3] | [4] | [5] | [20] | [6] | [7] | [8] | [9] | [10] | [11] | [12] | [13] | [14] | [15] | [17] | [18] | [19]
